Data published in PubChem BioAssay (EPA / NIEHS).
Several values for one entry are separate records, joined by “and”; a condition that tells them apart may be missing. Identical values can stand only once. Records with an inconclusive call do not appear. Some compounds were tested as several samples or in several runs, with calls that do not always agree. Activity calls are given as the source filed them. The calls were made as follows, unless noted: active = hit-call score of the fitted dose curve at least 0.9, where 1 is the maximum; inconclusive = response in the unintended direction; inactive = score below 0.9.

Test system: not listed separately
Test: ATG_VDRE_CIS: Attagene CIS-FACTORIAL HepG2 Assay for human Vitamin D Receptor Element (VDRE) (AID 2282968; active = hit-call score of the fitted dose curve at least 0.9, where 1 is the maximum; inactive = score below 0.9)
Settings: HepG2 VDRE cis-reporter transcription, actives raise or lower the signal
Outline: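 HepG2 cells transiently transfected with cis-element reporter units, dosed 24 h; reporter mRNA measured by RT-PCR, 6-FAM labeling, HpaI digestion and capillary electrophoresis. Activity fitted bidirectionally against DMSO baseline.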
With `COC(=O)Nc1nc2ccccc2[nH]1` the outcome was “inactive”.
With `Cc1cc(N=Nc2ccccc2C)ccc1N` the AC50 was 22.9 µM (active).
With `Clc1ccc(C(c2ccc(Cl)cc2)C(Cl)Cl)cc1` the AC50 was 15.7 µM (active).
In the case of `O=Cc1ccco1`, the outcome was “inactive”.
For `c1ccc(NNc2ccccc2)cc1`, the outcome was “inactive”.
For `CN(C)C(=O)Nc1ccc(Cl)cc1`, the outcome was “inactive”.
In the case of `c1ccc(N=Nc2ccccc2)cc1`, the outcome was “inactive”.
With `O=P(OCCCl)(OCCCl)OCCCl` the outcome was “inactive”.
In the case of `c1ccc2c(c1)-c1cccc3cccc-2c13`, the outcome was “inactive”.
With `CCCSC(=O)N(CCC)CCC` the outcome was “inactive”.
For `O=[N+]([O-])c1ccc(Oc2ccc(Cl)cc2Cl)cc1`, the AC50 was 27.3 µM (active).
In the case of `CC(C)(C)C(O)(CCc1ccc(Cl)cc1)Cn1cncn1` (configuration not stated), the outcome was “inactive”.
For `O=[N+]([O-])C(Br)(CO)CO`, the AC50 was 127 µM (active).
With `CCNS(=O)(=O)C(F)(F)C(F)(F)C(F)(F)C(F)(F)C(F)(F)C(F)(F)C(F)(F)C(F)(F)F` the AC50 was 67.3 µM (active) and 25.7 µM (active) and the outcome was “inactive”.
With `CN(C)c1ccc(C(=O)c2ccc(N(C)C)cc2)cc1` the outcome was “inactive”.
In the case of `Cc1ccc(N=C=O)cc1N=C=O`, the outcome was “inactive”.
With `CC(C)N(Cc1ccccc1)C(=O)C(C)(C)C` the outcome was “inactive”.
In the case of `Cc1ccc([N+](=O)[O-])cc1`, the outcome was “inactive”.

Molecular target: Nuclear receptor subfamily 1 group I member 3 (Homo sapiens) (UniProt Q14994)
Sequence (Q14994 whole entry, looked up): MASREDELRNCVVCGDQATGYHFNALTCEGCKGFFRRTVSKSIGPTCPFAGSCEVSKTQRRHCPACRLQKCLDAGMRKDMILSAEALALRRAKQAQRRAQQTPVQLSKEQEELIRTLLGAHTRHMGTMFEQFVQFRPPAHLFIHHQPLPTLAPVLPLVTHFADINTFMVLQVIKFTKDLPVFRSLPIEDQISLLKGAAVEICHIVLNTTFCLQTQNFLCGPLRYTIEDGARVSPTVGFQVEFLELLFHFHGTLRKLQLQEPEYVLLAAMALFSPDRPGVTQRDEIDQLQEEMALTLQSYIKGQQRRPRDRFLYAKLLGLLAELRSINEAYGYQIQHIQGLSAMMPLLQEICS
Test: ATG_CAR_TRANS: Attagene TRANS-FACTORIAL HepG2 Assay for human Constitutive Androstane Receptor (CAR) (AID 2282969);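 also: activators raise reporter mRNA above DMSO so AC50 marks induction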
Settings: HepG2 Attagene TRANS-FACTORIAL CAR reporter
Outline: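 HepG2 cells transiently transfected with multiplexed GAL4-UAS reporter units expressing chimeric NR-Gal4 proteins; compound exposure 24 h. Reporter mRNA measured by RT-PCR, 6-FAM labelling, HpaI digestion and capillary electrophoresis; gain-of-signal fitted against DMSO baseline.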
In the case of `COC(=O)Nc1nc2ccccc2[nH]1`, the outcome was “inactive”.
For `Cc1cc(N=Nc2ccccc2C)ccc1N`, the outcome was “inactive”.
With `Clc1ccc(C(c2ccc(Cl)cc2)C(Cl)Cl)cc1` the outcome was “inactive”.
In the case of `CCC(C)c1ccc(O)cc1` (configuration not stated), the outcome was “inactive”.
With `c1ccc(N=Nc2ccccc2)cc1` the outcome was “inactive”.
For `O=P(OCCCl)(OCCCl)OCCCl`, the outcome was “inactive”.
With `c1ccc2c(c1)-c1cccc3cccc-2c13` the outcome was “inactive”.
With `CCCSC(=O)N(CCC)CCC` the outcome was “inactive”.
With `O=[N+]([O-])c1ccc(Oc2ccc(Cl)cc2Cl)cc1` the outcome was “inactive”.
In the case of `O=[N+]([O-])C(Br)(CO)CO`, the outcome was “inactive”.
For `N#CC(Br)Br`, the outcome was “inactive”.
With `CCNS(=O)(=O)C(F)(F)C(F)(F)C(F)(F)C(F)(F)C(F)(F)C(F)(F)C(F)(F)C(F)(F)F` the outcome was “inactive”.
In the case of `CC(C)N(Cc1ccccc1)C(=O)C(C)(C)C`, the outcome was “inactive”.
In the case of `Cc1ccc([N+](=O)[O-])cc1`, the outcome was “inactive”.
In the case of `Nc1ccc(Oc2ccc(N)cc2)cc1`, the outcome was “inactive”.

Molecular target: Estrogen receptor (Homo sapiens) (UniProt P03372)
Sequence (P03372 whole entry, looked up): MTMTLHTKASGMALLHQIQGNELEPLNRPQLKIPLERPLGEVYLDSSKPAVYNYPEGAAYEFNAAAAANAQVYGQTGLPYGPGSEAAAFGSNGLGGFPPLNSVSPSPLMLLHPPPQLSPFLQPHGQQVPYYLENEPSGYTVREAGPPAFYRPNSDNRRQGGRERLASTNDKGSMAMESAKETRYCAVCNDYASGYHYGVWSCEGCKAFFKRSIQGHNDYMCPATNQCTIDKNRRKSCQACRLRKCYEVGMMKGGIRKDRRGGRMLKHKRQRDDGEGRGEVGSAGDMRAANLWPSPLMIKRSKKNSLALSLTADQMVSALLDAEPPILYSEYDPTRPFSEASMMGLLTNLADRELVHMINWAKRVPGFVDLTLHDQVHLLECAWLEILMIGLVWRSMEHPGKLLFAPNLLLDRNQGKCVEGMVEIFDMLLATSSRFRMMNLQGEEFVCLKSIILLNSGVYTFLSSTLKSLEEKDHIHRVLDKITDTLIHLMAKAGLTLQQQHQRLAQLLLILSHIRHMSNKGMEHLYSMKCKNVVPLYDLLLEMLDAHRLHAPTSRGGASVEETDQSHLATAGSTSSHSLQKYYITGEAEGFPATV
Test: ATG_ERa_TRANS: Attagene TRANS-FACTORIAL HepG2 Assay for human Estrogen Receptor alpha (ERa) (AID 2282970)
Settings: HepG2 Attagene TRANS ERa GAL4 reporter, mRNA
Outline: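 After 24 h of compound treatment, RNA from HepG2 cells bearing transfected GAL4-UAS reporter constructs is converted to cDNA, amplified and fluorescently labelled. Capillary electrophoresis resolves the ERa-linked reporter; DMSO serves as negative control.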
For `Clc1ccc(C(c2ccc(Cl)cc2)C(Cl)Cl)cc1`, the AC50 was 16.2 µM (active).
In the case of `CC(C)COC(=O)c1ccccc1C(=O)OCC(C)C`, the outcome was “inactive”.
In the case of `O=[N+]([O-])C(Br)(CO)CO`, the outcome was “inactive”.
With `N#CC(Br)Br` the outcome was “inactive”.
With `Cc1ccc([N+](=O)[O-])cc1` the outcome was “inactive”.
In the case of `ClC1=C(Cl)C2(Cl)C3C(Cl)C=CC3C1(Cl)C2(Cl)Cl` (configuration not stated), the outcome was “inactive”.

Molecular target: Steroid hormone receptor ERR1 (Homo sapiens) (UniProt P11474)
Sequence (P11474 whole entry, looked up): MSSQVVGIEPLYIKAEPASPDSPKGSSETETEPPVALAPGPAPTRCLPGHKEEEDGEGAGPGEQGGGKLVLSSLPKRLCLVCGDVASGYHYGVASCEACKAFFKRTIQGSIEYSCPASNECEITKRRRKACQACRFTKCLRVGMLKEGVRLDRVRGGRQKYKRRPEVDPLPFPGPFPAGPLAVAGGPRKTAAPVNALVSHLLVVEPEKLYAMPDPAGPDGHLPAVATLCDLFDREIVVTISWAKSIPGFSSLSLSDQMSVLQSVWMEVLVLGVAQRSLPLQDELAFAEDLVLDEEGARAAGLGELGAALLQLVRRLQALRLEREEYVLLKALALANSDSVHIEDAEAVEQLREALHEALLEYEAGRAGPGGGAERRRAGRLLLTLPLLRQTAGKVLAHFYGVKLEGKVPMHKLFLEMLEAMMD
Test: ATG_ERRa_TRANS: Attagene TRANS-FACTORIAL HepG2 Assay for human Estrogen-Related Receptor alpha (ERRa) (AID 2282971)
Settings: HepG2 Attagene TRANS reporter, ERRa transactivation
Outline: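 Transfected HepG2, 24 h dosing, ERRa-Gal4 chimera driving GAL4-UAS reporter. Readout: reporter mRNA via RT-PCR plus capillary electrophoresis (fluorescence). Positive direction vs DMSO control.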
In the case of `Cc1cc(N=Nc2ccccc2C)ccc1N`, the outcome was “inactive”.
In the case of `c1ccc(N=Nc2ccccc2)cc1`, the outcome was “inactive”.
In the case of `O=P(OCCCl)(OCCCl)OCCCl`, the outcome was “inactive”.
For `O=[N+]([O-])c1ccc(Oc2ccc(Cl)cc2Cl)cc1`, the outcome was “inactive”.
With `CCNS(=O)(=O)C(F)(F)C(F)(F)C(F)(F)C(F)(F)C(F)(F)C(F)(F)C(F)(F)C(F)(F)F` the outcome was “inactive”.
With `Nc1ccc(Oc2ccc(N)cc2)cc1` the outcome was “inactive”.

Molecular target: X-box-binding protein 1 (Homo sapiens) (UniProt P17861)
Sequence (P17861 whole entry, looked up): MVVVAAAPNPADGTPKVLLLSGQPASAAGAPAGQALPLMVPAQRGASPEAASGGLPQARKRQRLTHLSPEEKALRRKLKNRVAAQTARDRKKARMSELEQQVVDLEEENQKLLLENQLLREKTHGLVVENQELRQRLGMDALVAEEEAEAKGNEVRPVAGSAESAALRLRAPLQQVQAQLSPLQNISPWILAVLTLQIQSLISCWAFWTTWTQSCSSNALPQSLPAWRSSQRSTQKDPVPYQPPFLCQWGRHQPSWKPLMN
Test: ATG_Xbp1_CIS: Attagene CIS-FACTORIAL HepG2 Assay for human X-box Binding Protein 1 (XBP1) (AID 2282972; active = hit-call score of the fitted dose curve at least 0.9, where 1 is the maximum; inactive = score below 0.9)
Settings: HepG2 XBP1 cis-element reporter, Attagene multiplex; actives raise or lower the signal
Outline: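 Fluorescence-labelled cDNA fragments from reporter transcripts, separated by capillary electrophoresis, give the signal. Source: HepG2 cells transfected with promoter-driven reporter units, harvested 24 h post-dose. DMSO served as reference for bidirectional curve fitting.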
With `Cc1cc(N=Nc2ccccc2C)ccc1N` the AC50 was 19.3 µM (active).
With `Clc1ccc(C(c2ccc(Cl)cc2)C(Cl)Cl)cc1` the AC50 was 56.2 µM (active).
With `CC(C)COC(=O)c1ccccc1C(=O)OCC(C)C` the AC50 was 65.8 µM (active).
For `[As]#[In]`, the outcome was “inactive”.
For `CCC(C)c1ccc(O)cc1` (configuration not stated), the AC50 was 51.8 µM (active).
With `ClCCOCCCl` the outcome was “inactive”.
For `O=P(OCCCl)(OCCCl)OCCCl`, the outcome was “inactive”.
In the case of `c1ccc2c(c1)-c1cccc3cccc-2c13`, the outcome was “inactive”.
For `O=[N+]([O-])c1ccc(Oc2ccc(Cl)cc2Cl)cc1`, the outcome was “inactive”.
In the case of `CN(C)[C@@H]1C(=O)C(C(N)=O)=C(O)[C@@]2(O)C(=O)C3=C(O)c4c(O)cccc4[C@@](C)(O)[C@H]3C[C@@H]12`, the outcome was “inactive”.
In the case of `O=[N+]([O-])C(Br)(CO)CO`, the AC50 was 145 µM (active).
In the case of `N#CC(Br)Br`, the outcome was “inactive”.
For `CCNS(=O)(=O)C(F)(F)C(F)(F)C(F)(F)C(F)(F)C(F)(F)C(F)(F)C(F)(F)C(F)(F)F`, the AC50 was 73.3 µM (active) and 84.4 µM (active) and 31.5 µM (active).
In the case of `Cc1ccc([N+](=O)[O-])cc1`, the outcome was “inactive”.

Test system: not listed separately
Test: ATG_M_19_TRANS: Attagene TRANS-FACTORIAL HepG2 Assay for M19 Transcription Factor (Internal Marker) (AID 2282974)
Settings: HepG2 Attagene TRANS-FACTORIAL M19 internal marker reporter
Outline: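 Multiplexed TRANS format: HepG2 liver cells bearing transient GAL4-UAS reporter units, chemical treatment 24 h, reporter transcripts quantified by RT-PCR plus capillary electrophoresis. DMSO defines baseline.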
For `COC(=O)Nc1nc2ccccc2[nH]1`, the outcome was “inactive”.
For `Cc1cc(N=Nc2ccccc2C)ccc1N`, the outcome was “inactive”.
For `Clc1ccc(C(c2ccc(Cl)cc2)C(Cl)Cl)cc1`, the outcome was “inactive”.
In the case of `O=Cc1ccco1`, the outcome was “inactive”.
With `c1ccc(NNc2ccccc2)cc1` the outcome was “inactive”.
In the case of `CC(C)COC(=O)c1ccccc1C(=O)OCC(C)C`, the outcome was “inactive”.
In the case of `CCC(C)c1ccc(O)cc1` (configuration not stated), the outcome was “inactive”.
For `ClCCOCCCl`, the outcome was “inactive”.
In the case of `O=P(OCCCl)(OCCCl)OCCCl`, the outcome was “inactive”.
For `COP(=S)(OC)SCN1C(=O)c2ccccc2C1=O`, the outcome was “inactive”.
For `O=[N+]([O-])c1ccc(Oc2ccc(Cl)cc2Cl)cc1`, the outcome was “inactive”.
In the case of `CC(C)(C)C(O)(CCc1ccc(Cl)cc1)Cn1cncn1` (configuration not stated), the outcome was “inactive”.
With `CN(C)[C@@H]1C(=O)C(C(N)=O)=C(O)[C@@]2(O)C(=O)C3=C(O)c4c(O)cccc4[C@@](C)(O)[C@H]3C[C@@H]12` the outcome was “inactive”.
With `CCNS(=O)(=O)C(F)(F)C(F)(F)C(F)(F)C(F)(F)C(F)(F)C(F)(F)C(F)(F)C(F)(F)F` the outcome was “inactive”.
With `CN(C)c1ccc(C(=O)c2ccc(N(C)C)cc2)cc1` the outcome was “inactive”.
With `C[N+](C)(C)CC1CO1` (configuration not stated) the outcome was “inactive”.
With `CC(C)N(Cc1ccccc1)C(=O)C(C)(C)C` the outcome was “inactive”.
